22 compounds from PubChem BioAssay (EPA / NIEHS) can be followed below.

Records with an inconclusive call do not appear. Some structures have more than one record in an assay (separate samples or runs), and their calls can disagree. Active and inactive are the calls of the source. How the source made its calls, unless noted: active means hit-call score of the fitted dose curve at least 0.9, where 1 is the maximum; inconclusive means response in the unintended direction; inactive means score below 0.9.

The nature of assay [1]: CCTE_Mundy_HCI_iCellGluta_NOG_NeuriteLength: CCTE's Neurite Outgrowth Assay in iCellGluta cells for Neurite Length, Mundy Lab (AID 2284318). The procedure, abridged:
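Automated high-content imaging of betaIII-tubulin (Alexa Fluor-488) and Hoechst-stained cells gave neurite length, normalized to the DMSO baseline.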

The nature of assay [2]: IUF_NPC1_cytotoxicity_72hr: Cytotoxicity Assessment at 72 hours in the Leibniz Research Institute for Environmental Medicine (IUF) Neural Progenitor Cell Proliferation Assay (NPC1) (AID 2284332).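 Further: rising LDH signal means more cytotoxicity.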 The procedure, abridged:
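Single human fetal cortex neural progenitor spheres (GW 16-19, 0.25-0.35 mm) in EGF/FGF proliferation medium were exposed to compound for 72 h at 37C without renewal. Medium LDH release was read as resorufin fluorescence and fitted as gain-of-signal.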

The nature of assay [3]: CCTE_Mundy_HCI_iCellGluta_NOG_NeuronCount: CCTE's Neurite Outgrowth Assay in iCellGluta cells for Neuron Count, Mundy Lab (AID 2284340).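 Further: cells fixed about 48 h after compound addition.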 The method in brief:
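Neuron count read by automated high-content imaging of Hoechst 33342 and betaIII-tubulin/Alexa Fluor-488 labelling in human iPSC glutamatergic neurons. Activity fitted relative to DMSO.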

The nature of assay [4]: CCTE_Mundy_HCI_iCellGluta_NOG_NeuriteCount: CCTE's Neurite Outgrowth Assay in iCellGluta cells for Neurite Count, Mundy Lab (AID 2284342).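 Further: chemical exposure about 48 hours starting 2 hours after plating.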
In the next assay the test system is SERPINA7 (gene 6906). As to the kind of experiment: CCTE_GLTED_hTBG: CCTE's human Thyroxine-binding Globulin (TBG) Inhibition Assay, Great Lakes Toxicology and Ecology Division (GLTED) Lab (AID 2284343).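 Further: active chemicals lower fluorescence versus DMSO baseline by displacing probe.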 The procedure, abridged: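 Cell-free binding assay in which human TBG is incubated with test chemical for 2 hours and displacement of the fluorescent probe ANSA is read at 380 nm excitation/475 nm emission. Activity is fitted against DMSO as the negative control.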

Assay [5] can be described thus: CCTE_Deisenroth_5AR_NBTE_donor: CCTE's 5alpha-reductase NanoBRET Target Engagement Assay […], Deisenroth Lab (AID 2284319; active means hit-call score of the fitted dose curve at least 0.9, where 1 is the maximum; inactive means score below 0.9). To be noted: actives raise or lower the signal. The procedure, abridged:
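HEK293T cells transiently expressing SRD5A2-NanoLuc, exposed 5 h to chemicals (8 points, 10 nM - 29.9 uM), with testosterone tracer for the final 2 h. Donor luminescence at 460 nm read after Nano-Glo substrate plus extracellular NanoLuc inhibitor; bidirectional fit versus DMSO.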
(In general: BRET reads energy transfer from a luciferase to a nearby fluorophore.)

Assay [6] in a line: CCTE_Deisenroth_5AR_NBTE_acceptor: CCTE's 5alpha-reductase NanoBRET Target Engagement Assay - Autofluorescence Screen, Deisenroth Lab (AID 2284321; active means hit-call score of the fitted dose curve at least 0.9, where 1 is the maximum; inactive means score below 0.9;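 further: compound fluorescence in the acceptor channel under 460 nm excitation flags autofluorescence artifacts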). To be noted: actives raise or lower the signal. The procedure, abridged:
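Acceptor-channel fluorescence flags artifacts, with excitation fixed at 460 nm. Nominal 100 uM chemical samples were read in triplicate runs, and signal changes were fitted in both directions relative to DMSO.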

In another assay the test system is SRD5A2 (gene 6716). In words: CCTE_Deisenroth_5AR_NBTE_ratio: CCTE's 5alpha-reductase NanoBRET Target Engagement Assay - Ratio, Deisenroth Lab (AID 2284322; active means hit-call score of the fitted dose curve at least 0.9, where 1 is the maximum; inactive means score below 0.9). To be noted: actives raise or lower the signal. The method in brief: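 Reverse-transfect HEK293T with pNLF1-C-SRD5A2, express 20 h. Pre-incubate cells with chemical 3 h (8-point series, 10 nM - 29.9 uM, duplicate). Add testosterone tracer, 2 h more. Add substrate/inhibitor, read donor and acceptor emission.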

Assay [7] is described as follows: TAMU_PeakParms_SingleDonor1434_Asystole: Texas A&M University (TAMU) 1.5-hr Human Induced Pluripotent Stem Cell (iPSC)-derived Cardiomyocytes Calcium (Ca+2) Flux Assay for Cardiotoxicity: Asystole (quiescence of beating) (AID 2284328). The method in brief:
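Human iPSC-derived cardiomyocytes (donor 1434) were exposed to 0.2, 1, 10 and 100 uM compound in 0.5% DMSO for 90 min at 37C. Ca2+-dye fluorescence gave average peak frequency; POD is EC95, a 95% beat-rate drop versus DMSO.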

The nature of assay [8]: VALA_TUBHUV_Antagonist_TubuleLength: VALA Sciences human Umbilical Vein Endothelial Tubule Formation (TUBHUV) Antagonism Assay (AID 2284325). The procedure, abridged: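 HUVEC–HDF co-culture (1:3) pre-grown 3 days with 10 ng/ml VEGF, then 3 days with compound plus VEGF. Fixed, nuclear and CD31 stained; total tubule length by imaging versus 0.1% DMSO; suramin 100 uM positive control.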

Assay [9] is described as follows: VALA_MIGHUV1_ScratchOnly_CellCount: Viability Assessment in the VALA Sciences human Umbilical Vein Endothelial Cell Migration (MIGHUV) Assay, Scratch Wound Inhibited Recovery (AID 2284327). The method in brief:
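HUVEC scratched after 24 h culture, chemical added within 30 min at 6 concentrations in triplicate (0.1% DMSO vehicle). After 24 h recovery, fixed cells were counted by Hoechst nuclear imaging in the wound area.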

A short description of assay [10]: VALA_TUBIPS_Antagonist_CellCount: Viability Assessment in the VALA Sciences human iPS-derived Endothelial Tubule Formation (TUBIPS) Antagonism Assay (AID 2284335). The protocol: VALA_TUBIPS_Agonist is a cell-based, multiplexed assay that uses human iPS-derived endothelial cells (iPSC). Measurements were taken 72 hours after chemical dosing in a 96-well plate.VALA_TUBIPS_Antagonist_CellCount is the one of two assay components measured from the VALA_TUBIPS_Antagonist assay. It is designed to make measurements of viability, a form of viability reporter, as detected with fluorescence intensity signals by HCS Fluorescent Imaging technology. Data from the assay component VALA_TUBIPS_Antagonist_CellCount was analyzed at the endpoint, VALA_TUBIPS_Antagonist_CellCount, in the positive analysis fitting direction relative to DMSO as the negative control and baseline of activity. Using a type of viability reporter, loss-of-signal activity can be used to understand viability. To generalize the intended target to other relatable targets, this assay endpoint is annotated to the cell cycle intended target family, where the subfamily is cell count.
[…]

Assay [11] can be described thus: VALA_MIGHUV1_ScratchOnly_WoundArea: VALA Sciences human Umbilical Vein Endothelial Cell Migration (MIGHUV) Assay, Area of Scratch Wound Inhibited Recovery (AID 2284336). The method in brief:
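HUVEC monolayers (9000 cells/well) were scratched after 24 h, dosed within 30 min (six concentrations, triplicate, 0.1% DMSO), allowed 24 h recovery, then fixed. Hoechst-stained nuclei in the wound imaged; cytochalasin D as reference.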

The nature of assay [12]: VALA_TUBHUV_Agonist_TubuleLength: VALA Sciences human Umbilical Vein Endothelial Tubule Formation (TUBHUV) Agonism Assay (AID 2284337). The procedure, abridged: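 HUVEC co-cultured with fibroblasts (1:3) 3 days in 10 ng/ml VEGF, then 3 days with compound plus VEGF; 0.1 % DMSO neutral control. Fixed, nuclear and CD31 stained; tubule length by fluorescence imaging.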
Assay [13] can be described thus: VALA_TUBIPS_Agonist_CellCount: Viability Assessment in the VALA Sciences human iPS-derived Endothelial Tubule Formation (TUBIPS) Agonism Assay (AID 2284338).
The subject of the next assay is TTR (gene 7276). In words: CCTE_GLTED_hTTR_0.5uM: CCTE's human Transthyretin (hTTR) Inhibition Assay, with 0.5uM TTR, Great Lakes Toxicology and Ecology Division (GLTED) Lab (AID 2284320; active means hit-call score of the fitted dose curve at least 0.9, where 1 is the maximum; inactive means score below 0.9). The procedure, abridged:
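Cell-free displacement assay in which human TTR at 0.5 uM was incubated with test chemical for 2 h. Displacement of the ANSA probe was read by fluorescence at 380 nm excitation/475 nm emission. Loss of signal was fitted in the positive direction versus DMSO.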

A short description of assay [14]: Tanguay_ZF_120hpf_MO24: Oregon State University Tanguay Lab 24 Hour Post-fertilization zebrafish Assay for Mortality (AID 2284389; active means hit-call score of the fitted dose curve at least 0.9, where 1 is the maximum; inactive means score below 0.9). The method in brief:
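Dechorionated wild-type zebrafish embryos, 1 per well, statically exposed from 6 hpf at 28C, 0.64% DMSO final. Mortality scored as binary present/absent at 24 hpf by brightfield microscopy, relative to DMSO.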

Regarding `CCCCOC(=O)c1ccccc1C(=O)OCc1ccccc1`, the compound was called inactive in assay [1], in [2], in [3] and in assay [4]. Moreover, the half-maximal activity concentration (AC50) with SERPINA7 (gene 6906) was 2.23 µM (active).
`Brc1ccc(Oc2ccccc2)cc1`: the AC50 in the assay on SERPINA7 (gene 6906) was 45.4 µM (active).
Turning to `CCCCCCCCn1sccc1=O`, the concentration at half-maximal activity (AC50) was 72.7 µM (active) in assay [5], 73.2 µM (active) in assay [6] and 71.1 µM (active) with SRD5A2 (gene 6716). Also, the outcome in assay [7] was inactive.
In the case of `Cc1ccc(N)c(N)c1`, the compound was classed as inactive in assay [5]. The half-maximal activity concentration (AC50) is 50 µM (active) in assay [6] and 22.7 µM (active) in the assay with SRD5A2 (gene 6716).
In the case of `CO[C@@H]1[C@H](OC(=O)NC(=O)CCl)CC[C@]2(CO2)[C@H]1[C@@]1(C)O[C@@H]1CC=C(C)C`, the outcome in assay [8], in assay [9], in assay [10], in assay [11], in assay [12] and in assay [13] was inactive. For the same compound, the concentration at half-maximal activity (AC50) in [13] is 0.168 µM (active).
Regarding `COC(=O)Nc1nc2ccccc2[nH]1`, the compound was classed as inactive in assay [1], in [2], in assay [3] and in [4].
As for `Nc1ccc(N=Nc2ccccc2)cc1`, the AC50 in [5] was 23.8 µM (active); with SRD5A2 (gene 6716), 50 µM (active); in the assay with SERPINA7 (gene 6906) it was 20.9 µM (active). In addition, the outcome in [6] was inactive.
As for `[O-][Cl+]O`, the half-maximal activity concentration (AC50) in assay [1] is 24 µM (active). Moreover, the result in assay [2], in [3] and in assay [4] was inactive.
For the compound `CCNS(=O)(=O)C(F)(F)C(F)(F)C(F)(F)C(F)(F)C(F)(F)C(F)(F)C(F)(F)C(F)(F)F`, the AC50 with TTR (gene 7276) is 1.54 µM (active). The compound was called inactive in assay [14].
In the case of `c1ccc2c(c1)-c1cccc3cccc-2c13`, the compound was classed as inactive (in assay [5]; in assay [6]; with SRD5A2 (gene 6716)).
`c1ccc(NNc2ccccc2)cc1`: the concentration at half-maximal activity (AC50) in the assay on SERPINA7 (gene 6906) was 39.1 µM (active).
Turning to `CCC[CH2][Sn]([Cl])([CH2]CCC)[CH2]CCC`, the AC50 in assay [1] is 0.163 µM (active); in assay [5], 4.88 µM (active); in [6], 4.25 µM (active); in the assay with SRD5A2 (gene 6716), 16.8 µM (active); in assay [2], 0.637 µM (active); in assay [3], 0.257 µM (active). Further, the AC50 in assay [4] is 0.183 µM (active).
For `Oc1ccc2ccc3cccc4ccc1c2c34`, the compound was called inactive in assay [8], in [10], in [12] and in assay [13].
For the compound `C[C@]12C=CC3=C4CCC(=O)C=C4CC[C@H]3[C@@H]1CC[C@@H]2O`, the call (in [5]; in assay [6]; in the assay with SRD5A2 (gene 6716)) was inactive.
As for `O=P(OCCCl)(OCCCl)OCCCl`, the compound was called inactive in assay [8], in [2], in [10], in [11] and in [12].
`ClC1=C(Cl)[C@]2(Cl)[C@H]3[C@H]([C@@H]4C=C[C@H]3C4)[C@@]1(Cl)C2(Cl)Cl`: in assay [7], the result was inactive.
For the compound `OCCOCCO`, the compound was called inactive in assay [2].
Regarding `CNC(=O)Oc1cccc2c1OC(C)(C)C2`, the concentration at half-maximal activity (AC50) in assay [1] was 49.6 µM (active). Moreover, the compound was classed as inactive in assay [2], in assay [3] and in [4].
For the compound `[Cl-].[Cl-].[Hg+2]`, the half-maximal activity concentration (AC50) in assay [5] is 74.8 µM (active); in assay [6], 73.3 µM (active); in the assay with SRD5A2 (gene 6716), 75.4 µM (active); with SERPINA7 (gene 6906), 27.6 µM (active).
For `CC(C)(O)c1cnn2c(-c3ccc(F)c(-c4c(F)cccc4C#N)c3)cnc2n1`, the result in [5] and in assay [6] was inactive. For the same compound, the half-maximal activity concentration (AC50) in the assay on SRD5A2 (gene 6716) was 13.5 µM (active).
For the compound `O=C(Nc1ccccc1)c1ccccc1I`, the AC50 with SERPINA7 (gene 6906) was 15.7 µM (active).
For `Nc1cc(Cl)cc(C(=O)O)c1Cl`, the call with SERPINA7 (gene 6906) was inactive.

The AC50 is the concentration at which the activity in the assay is half-maximal.
